36 molecules from ChEMBL document CHEMBL1157539, “Thousands of chemical starting points for antimalarial lead identification” (Nature, 2010) can be followed below.

One test concerns Plasmodium falciparum. Put plainly: GSK_TCMDC: Inhibition of Plasmodium falciparum 3D7 in whole red blood cells, using parasite LDH activity as an index of growth. Test compounds present at 2uM. It counts as functional.
One may read the Inhibition as the drop in the measured response relative to a control, in per cent. A lower Inhibition goes with little suppression. In turn, `Cc1c(Cc2ccccc2Br)cnc2nc(N)nc(N)c12.Cl` showed an Inhibition of 88%.

`CCc1ccc(NC(=O)c2ccc(CN3CCCN(Cc4ccc(C)s4)CC3)cc2)cc1.O=C(O)C(F)(F)F` displayed an Inhibition of 87%. On the same count and under the same terms, to `CN(C)CCN(Cc1ccccc1)c1ccc([N+](=O)[O-])cc1C(F)(F)F.O=C(O)C(F)(F)F` belongs 96%; to `CCN(Cc1ccc(-c2ccc(C(F)(F)F)cc2)cc1)C(=O)Cn1c(SCc2cccc(F)c2F)cc(=O)c2cc(CN3CCCCC3)ccc21.Cl`, 100%.

A further test concerns Plasmodium falciparum. Nature of the test: GSK_TCMDC: Inhibition of Plasmodium falciparum Dd2 in whole red blood cells, using parasite LDH activity as an index of growth. Test compounds present at 2uM. It counts as functional.
As to `CO/C(=C\C=C\c1cc2cc(Cl)c(Cl)cc2[nH]1)C(=O)NCCCNC12CC3CC(CC(C3)C1)C2`, the Inhibition is on record as 76%. Still for that read-out and setting: to `CCCCOc1ccc(CNCCCCCCNCc2ccc(OCCCC)c3ccccc23)c2ccccc12.CS(=O)(=O)O` belongs 49%; to `CCCO[C@H](C(=O)OC)[C@@H](CC1Cc2ccccc2C1)C(=O)NCCC1=CCCCC1`, 57%; to `CCOc1cc(/C=N/Nc2nc3ccccc3[nH]2)ccc1OCc1ccc([N+](=O)[O-])cc1`, 1%. `CCc1cn2c3c(cc(C(=O)N[C@@H](Cc4ccccc4)[C@H](O)CNCc4ccccc4C)cc13)N(C)S(=O)(=O)CC2.O=CO` registered an Inhibition of 98%. Consider `N#Cc1ccc(-c2ccc(C(=O)NCCCCN3CCC(c4ccc5c(c4OCC(N)=O)CCCC5)CC3)cc2)cc1`, for which the Inhibition was determined as 23%. `O=[N+]([O-])c1ccc2c(-c3ccccc3)c(-c3ccccc3)n(O)c2c1` returned an Inhibition of 11%. `CC1CCCCN1S(=O)(=O)c1ccc(NC(=O)c2cc(-c3ccccc3O)n[nH]2)cc1` (stereo unspecified): the Inhibition is on record as 96%. Consider `CC(=O)NCCNc1nccc(N2CCc3ncnc(Nc4ccc(OCc5ccccn5)c(Cl)c4)c3C2)n1`, for which the Inhibition amounted to 99%. As to `Cl.O=S(=O)(NCCCN1CCOCC1)c1ccc2nccc(Nc3ccc(Oc4ccccc4)cc3)c2c1`, the Inhibition was found to be 92%.

In the case of `CCCCn1c(Sc2ccc(C#N)c([N+](=O)[O-])c2)nnc1-c1cc(OC)cc(OC)c1`, the Inhibition is reported as 70%. The same measure, in the same setting: to `Cc1nc2ccc3ccc(CNc4ccc(C(=O)N[C@@H](CCC(=O)O)C(=O)N[C@@H](Cc5cccs5)C(=O)O)c(F)c4)cc3c2c(=O)[nH]1` belongs 96%; to `CCc1cccc2sc(N3CCN(C(=O)c4ccc([N+](=O)[O-])o4)CC3)nc12`, 94%; to `Oc1cc(NCCCNC2CCc3c(Cl)cc(Cl)cc32)nc2ccccc12` (stereo unspecified), 29%. Still for that read-out and setting: the value for `COc1ccc2nccc(NC(=O)C3CCC(NCc4ccc5c(c4)NC(=O)CS5)CC3)c2c1` (stereo unspecified) was 19%; that for `O=C(NC1CCN(Cc2ccc(F)cc2)CC1)c1ccc(-c2cccc(C(F)(F)F)c2)s1.O=C(O)C(F)(F)F` was 11%; that for `C(=N\Nc1nccc2sc(-c3cccnc3)cc12)/c1cccnc1` was 54%.

`CC(=O)N(C)c1cccc(C(=O)Nc2cccc(-c3cccc(-c4nc5cccc(C)c5[nH]4)c3)c2)c1`: the Inhibition stood at 41%.

Turning to `Fc1ccc(-c2cncc(-c3ccc(F)cc3)n2)cc1`, the Inhibition came to 94%. The molecule `CN1CCN(c2cc(-c3ccncc3)nc(-c3cccnc3)n2)CC1` showed an Inhibition of 98%. The same measure, in the same setting: the value for `Cc1ccc(F)c(C(=O)Nc2cccc(-c3nn4ccccc4c3-c3ccnc(Nc4cccc(F)c4)n3)c2)c1F` was 60%; that for `CCn1c(-c2nonc2N)nc2c(-c3cccc(NC(=O)Nc4ccc(Cl)cc4)c3)ncc(OCCCN)c21.O=C(O)C(F)(F)F` was 72%; that for `Cc1ccccc1NC(=S)NC1CCN(CCCCCNC(=O)/C=C/c2ccc(Cl)c(Cl)c2)CC1` was 7%.

Take `COc1cc2c(cc1C(F)(F)F)N(C(=O)Nc1cc(F)cc(-c3cccnn3)c1)CC2`: the Inhibition is listed as 34%. Same read-out and setting: to `Cc1cc(N2CCN(C3CCCCC3)CC2)nc2cccc(O)c12` belongs 37%; to `NCCNc1ccc([N+](=O)[O-])cc1C(=O)Nc1cccc(C(F)(F)F)c1`, 33%. The same measure, in the same setting: to `Br.COc1ccc(OCCCON2C(=N)N=C(N)NC2(C)C)cc1` belongs 94%; to `COc1cccc(NC(=O)N2CCOC(CCN3CCC4(CCc5ccccc54)CC3)(c3ccc(Cl)c(Cl)c3)C2)c1` (stereo unspecified), 72%; to `COc1cc2nc(N3CC(C)N(C(=O)Cc4ccc(-c5ccccc5)cc4)C(C)C3)nc(N)c2cc1OC` (stereo unspecified), 12%. `O=C(Nc1nc2ccc(Cl)cc2s1)c1csnn1` came in with an Inhibition of 99%. Consider `O=C(Nc1ccc(Oc2ccccc2)cc1)N1CCC(CCN2CCC(c3c[nH]c4ccccc34)CC2)CC1`, for which the Inhibition was 36%. The same measure, in the same setting: the value for `CN(Cc1cccc(O)c1)C1CCCN(c2cc(NC(=O)c3ccc(F)cc3)ccn2)C1.O=C(O)C(F)(F)F` (stereo unspecified) was 12%.
